An excerpt weighted towards active compounds, which were near 21% of everything screened.
Pf growth 96h – Primary qHTS for delayed death inhibitors of the malarial parasite plastid, 96 hour incubation | P. falciparum luciferase reporter growth, 96 h | Potency, µM (highest dose often 28.7 µM), for inactives: at the highest dose activity change, negative = inhibition, actives largely listed as inhibitors | 6.9% of 320,000 active | AID 504834, 2011; active = well fitted inhibition curve with a large enough effect; inconclusive = small, poorly fitted or top-dose-only effect, or another doubt; inactive = no such curve, though single readings can be large or run the other way; also: potency is read from the fitted curve at half-maximal effect; % is scaled to controls: 0 for no effect and ±100 for the full control effect
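Plates of compound plus infected erythrocytes (2% hematocrit, 0.05% parasitemia final) incubate 96 hours, 37 C, 5% CO2. Detection reagent added; reduced luminescence from the parasites' luciferase reporter flags inhibition.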
Pf growth 48h – Primary qHTS for delayed death inhibitors of the malarial parasite plastid, 48 hour incubation | Potency, µM (top dose mostly 28.7 µM), for inactives: at the top dose activity change, negative = inhibition, usual class: inhibitors | P. falciparum luciferase growth in erythrocytes, 48 h | AID 504832, 2011 | 5.9% of 310,000 active; active = well fitted inhibition curve with a large enough effect; inconclusive = small, poorly fitted or top-dose-only effect, or another doubt; inactive = no such curve, though single readings can be large or run the other way; also: potency is read from the fitted curve at half-maximal effect; % is scaled to controls: 0 for no effect and ±100 for the full control effect
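Read-out is firefly luciferase luminescence from an integrated reporter in P. falciparum, so falling signal marks reduced parasite growth. Infected erythrocytes were at 2% hematocrit and 0.1% parasitemia (final) in Albumax-supplemented RPMI 1640.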
Cycloheximide cs – Cycloheximide Counterscreen for Small Molecule Inhibitors of Shiga Toxin | cell reporter, cycloheximide protein synthesis inhibition counterscreen | max response, % | 12% of 300,000 active | AID 2314, 2010; in the data active = max response mostly above about 13%, no sharp cut-off; inactive = mostly below about 14%; also: read at 38.3 µM for the half of the compounds with a filed dose; 0% is about no effect
SARS PLpro yeast – qHTS of Yeast-based Assay for SARS-CoV PLP | S. cerevisiae expressing SARS-CoV PLpro, growth rescue | Potency, µM (highest dose often 32.9 µM), without a hit: at the highest dose activity, positive = growth rescue, actives largely listed as activators | 0.19% of 330,000 active | AID 485353, 2010; also: potency is read from the fitted curve at half-maximal effect; 0% is about no effect; nearly all actives have a fitted effect of over 55% in size
Shiga toxin inh – A qHTS for Small Molecule Inhibitors of Shiga Toxin; 9.2% of 290,000 active; inhibition, % at 38.7 µM; Vero cells, Shiga toxin protein synthesis inhibition reporter; in the data active = inhibition mostly above about 28%, no sharp cut-off; inactive = mostly below about 43%; also: 0% is about no effect
NS1 inh – qHTS Assay for Inhibitors of Influenza NS1 Protein Function; Potency, µM (doses to about 46.1 µM), for inactives: at the top dose activity, positive = more growth; 0.4% of 270,000 active; AID 2326, 2010; also: potency is read from the fitted curve at half-maximal effect; actives are rising curves; nearly all actives have a fitted effect of over 50% in size
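A cell-based growth assay was used: compounds that relieve NS1-induced slow growth of budding yeast raise OD600. Assay medium was yeast nitrogen base with ammonium sulphate and -URA supplement, pH 6.0, with 2% galactose.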
An asterisk follows results filed as active; ? = inconclusive; / = no result given; [ ] = another dose, or the depositor's remark. Unless noted, calls follow the shape of the full dose curve.

SMILES	Pf growth 96h	Pf growth 48h	Cycloheximide cs	SARS PLpro yeast	Shiga toxin inh	NS1 inh
COc1ccccc1OCC(=O)N/N=C/c1c(O)ccc2ccccc12	?	2.6µM*	10	?	-24	-18%
C=C(C)CSc1nnc([C@@H]2CCCN2)o1	-3%	12%	-2	0%	8	7%
Cc1ccc(NC(=O)CCc2ccc(C)o2)cc1	-26%	52%	16*	-2%	/	-6%
O=C(Nc1nc(-c2cc(F)ccc2F)cs1)c1cccc(N2C(=O)CCC2=O)c1	32%	-2%	/	-2%	/	/
O=C1OC(c2ccccc2)=C/C1=C/N1CCCCC1	-16%	140%	38*	-13%	126*	-51%
Cc1cccn2c(=O)c(/C=C(\C#N)S(=O)(=O)c3ccccc3)c(N3CCCCC3)nc12	?	?	1	1%	-29	5%
Cc1ccc(-c2n[nH]c(=S)n2/N=C/c2c(C)[nH]n(-c3ccccc3)c2=O)cc1	-2%	9%	1	-2%	-2	/
O=C(NCc1cccs1)C1CC(c2ccc(Cl)cc2)=NO1 (configuration not stated)	31%	26%	13*	-2%	54	-1%
CCCCn1cnc2cc(NCc3cccc(OC)c3O)ccc21	-17%	12%	19*	-2%	103*	-19%
Cc1ccc(CN2C(=O)C(C)Nc3ncnc(N4CCN(c5ccccn5)CC4)c32)cc1 (configuration not stated)	12µM*	12µM*	/	0%	/	/
CC1CCCC(C)N1CCNC(=O)CCc1nnc2n(Cc3ccccc3)c(=O)c3ccccc3n12 (configuration not stated)	12µM*	?	-3	-1%	-2	3%
Cc1ccc(SCC(=O)OCC(=O)N(CC(C)C)C2CCS(=O)(=O)C2)cc1C (configuration not stated)	40%	-7%	/	4%	/	/
O=C(Nc1ccc(F)cc1)c1nc[nH]c1C(=O)O	-12%	30%	-6	-2%	-5	2%
Cc1ccc(C(=O)CSc2n[nH]c(-c3ccco3)n2)cc1C	?	3%	-2	-8%	14	-15%
CCCCCCC(=O)Nc1nc(C)c(-c2csc(Nc3ccccc3OC)n2)s1	3.7µM*	?	1	3%	4	19%
C/C(=N\NC(=O)c1c[nH]c2ccccc12)c1ccc2c(c1)OCO2	5.9µM*	?	29*	0%	42*	/
CCCCNC(=O)Nc1ccccc1Br	-2%	16%	18	-1%	13	-23%
Cc1nc(N2CCC(C)CC2)c2nnn(Cc3ccccc3)c2n1	15µM*	12µM*	12	-95%	56*	-31%
N#Cc1ccccc1OCCN1C(=O)c2ccccc2C1=O	-25%	43%	40*	-4%	86*	6%
CCN(c1ccc(C)cc1C)S(=O)(=O)c1nnc(NC(=O)C(C)(C)C)s1	?	10µM*	-3	0%	-11	-21%
Clc1ccc(-c2nnn(Cc3nc4ccccc4s3)n2)cc1	36%	73%	25*	-3%	96*	-64%
COC1CCN(C(=O)c2ccc3oc(C(C)C)nc3c2)CC1	-47%	42%	23*	1%	20*	-1%
CCC(=O)Nc1ccc2c(c1)ncn2CCc1ccccc1	-12%	5%	7	0%	27	1%
Cc1c(NC(=O)C(C)Sc2nc(N)cc(=O)[nH]2)c(=O)n(-c2ccccc2)n1C (configuration not stated)	-5%	-9%	/	-8%	/	/
Cc1nn(Cc2ccccc2)c(C)c1/C=N/NC(=O)c1ccncc1	37%	14%	-2	1%	-3	-2%
SMILES	Pf growth 96h	Pf growth 48h	Cycloheximide cs	SARS PLpro yeast	Shiga toxin inh	NS1 inh
CC(c1ccco1)N(C(=O)c1ccc(Cl)s1)c1ccccn1 (configuration not stated)	?	14%	19*	2%	43*	-11%
COc1ccc(CNC(=O)Cn2nc(C)c3c(C)n(-c4ccc(C)cc4)nc3c2=O)cc1OC	?	?	-1	2%	-2	-1%
O=C(Cn1nc(-c2ccccc2)ccc1=O)NCc1ccc2c(c1)OCO2	1.3µM*	5%	-2	-2%	-12	-7%
COc1ccc(OC)c(CCNC(=O)CCCc2nnc3n(C)c(=O)c4sccc4n23)c1	16%	2%	-4	-2%	-6	3%
Cc1c(NC(=O)c2cccs2)cccc1NC(=O)c1cccs1	-21%	30%	-2	/	2	16%
NNc1ncnc2c1cnn2-c1ccccc1	/	?	38*	5%	42	5%
Cc1ccc(-n2c(C)nc3c(cnn3-c3ccccc3Cl)c2=O)cc1C	3.7µM*	/	3	-13%	-3	-61%
Cc1cc(/C=C2\SC(=O)NC2=O)c(C)n1-c1ccc(N(C)C)cc1	4%	11%	-2	-4%	-7	0%
COc1cc(/C=N/N2C(C)CCCC2C)cc(Br)c1O (configuration not stated)	0%	-19%	1	4%	-3	/
CC(NS(=O)(=O)c1ccc2c(c1)C(C)(C)C(=O)N2C)c1ccccc1 (configuration not stated)	0%	-23%	-4	0%	20	6%
CCOc1ccc(NC(=O)Cn2cncc2-c2ccc([N+](=O)[O-])cc2)cc1	?	8%	-6	28%	-12	-4%

From PubChem
